An excerpt weighted towards active compounds, which were near 21% of everything screened.
Pf growth 48h: P. falciparum growth inhibition at 48 hours (one generation). P. falciparum luciferase growth in erythrocytes, 48 h. Potency, µM (series often up to 28.7 µM), for inactives: at the highest dose activity change, negative = inhibition, usual class: inhibitors. actives 5.9% (n = 310,000). AID 504832; also: potency is read from the fitted curve at half-maximal effect; % is scaled to controls: 0 for no effect and ±100 for the full control effect
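Here the parasites carry a stable luciferase gene and grow inside erythrocytes in Albumax-based RPMI medium with compound for one erythrocytic cycle. Activity is scored as loss of luminescent signal.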
Pf growth 96h: P. falciparum growth inhibition at 96 hours; actives 6.9% (n = 320,000); P. falciparum luciferase reporter growth, 96 h; Potency, µM (titrated, usually from 28.7 µM), for inactives: at the highest dose activity change, negative = inhibition, usual class: inhibitors; also: potency is read from the fitted curve at half-maximal effect; % is scaled to controls: 0 for no effect and ±100 for the full control effect
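P. falciparum expressing integrated firefly luciferase grown in erythrocytes (2% hematocrit, 0.05% parasitemia final) with compounds for 96 hours at 37 C, 5% CO2. Growth inhibition read as loss of luminescence after adding luciferase detection reagent.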
Shiga toxin inh: Shiga toxin inhibition | Vero cells, Shiga toxin protein synthesis inhibition reporter | inhibition, % at 38.7 µM | actives 9.2% (n = 290,000); in the data active = inhibition mostly above about 28%, no sharp cut-off; inactive = mostly below about 43%; also: 0% is about no effect
SARS PLP yeast: blocks SARS-CoV papain-like protease in a yeast assay | S. cerevisiae expressing SARS-CoV PLpro, growth rescue | Potency, µM (highest dose often 32.9 µM), for the others: at the highest dose activity, positive = growth rescue, most hits filed as activators | actives 0.19% (n = 330,000) | AID 485353; calls by dose curve; also: potency is read from the fitted curve at half-maximal effect; 0% is about no effect; nearly all actives have a fitted effect of over 55% in size
NS1 function inh: inhibitors of influenza NS1 protein function; Potency, µM (top dose mostly 46.1 µM), inactives show at the top dose activity, positive = more growth; actives 0.4% (n = 270,000); AID 2326; calls by dose curve; also: potency is read from the fitted curve at half-maximal effect; actives are rising curves; nearly all actives have a fitted effect of over 50% in size
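S. cerevisiae expressing influenza A NS1, grown in glucose, washed, then diluted 1:100 into pH 6.0 -URA galactose medium with 23 nl compound. Growth recovery read as OD600; NS1-free strain serves as control.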
Cycloheximide cs: counter-screen hit for Shiga toxin inhibitors, cycloheximide; actives 12% (n = 300,000); max response, %; cell reporter, cycloheximide protein synthesis inhibition counterscreen; in the data active = max response mostly above about 13%, no sharp cut-off; inactive = mostly below about 14%; also: read at 38.3 µM for the half of the compounds with a filed dose; 0% is about no effect
* = called active by the depositor. Unless noted, calls follow the shape of the dose curve; as a rule, active = well fitted inhibition curve with a large enough effect; inconclusive = small, poorly fitted or top-dose-only effect, or another doubt; inactive = no such curve, though single readings can be large or run the other way.

How did CC(C)Cn1c(N)c(C=O)c(=O)[nH]c1=O do in these assays?
Pf growth 48h: -2%; Pf growth 96h: 1%; Shiga toxin inh: 27; SARS PLP yeast: 1%; Cycloheximide cs: -3

What do the screens show for `CCOC(=O)c1[nH]c(C)c(C(=O)Nc2ccc3c(c2)OCCO3)c1C`?
Pf growth 48h: inconclusive; Pf growth 96h: -43%; Shiga toxin inh: 52*; SARS PLP yeast: 0%; NS1 function inh: -3%; Cycloheximide cs: 48*

How did CCO/C=C/C(=O)N(C)CCC#N do in these assays?
Pf growth 48h: 13%; Pf growth 96h: 12µM*; Shiga toxin inh: -6; SARS PLP yeast: 1%; NS1 function inh: -2%; Cycloheximide cs: -2

What do the screens show for `Cc1cc(C(=O)OCc2nc3ccccc3s2)c(C)o1`?
Pf growth 48h: 102%; Shiga toxin inh: 105*; NS1 function inh: -18%; Cycloheximide cs: 53*

How did CN(C)C(=S)Nc1ccc2ccccc2c1 do in these assays?
Pf growth 48h: 16%; Pf growth 96h: 21%; Shiga toxin inh: 16; SARS PLP yeast: inconclusive; NS1 function inh: 7%; Cycloheximide cs: 11

How did NNC(=O)CCSc1ccccc1 do in these assays?
NS1 function inh: 0%

Results for Cc1cc(=O)[nH]c(N/N=C/c2ccc(F)cc2)n1 ?
Pf growth 48h: 40%; Pf growth 96h: -53%; Shiga toxin inh: 9; SARS PLP yeast: -2%; NS1 function inh: 4%; Cycloheximide cs: 13*

How did COc1ccc2cc(/C(C)=N/NC(=O)C3CC3)ccc2c1 do in these assays?
Pf growth 48h: 43%; Pf growth 96h: -28%; Shiga toxin inh: 48*; SARS PLP yeast: -1%; Cycloheximide cs: 26*

What do the screens show for `NC(=O)COc1ccc(/C=N\NC(=O)CC(=O)NCCc2ccccc2)cc1`?
Pf growth 48h: -6%; Pf growth 96h: -33%; Shiga toxin inh: -11; SARS PLP yeast: 2%; NS1 function inh: 1%; Cycloheximide cs: -4

How did CC(/C=N/NC(=O)c1ccco1)=C\c1ccccc1 do in these assays?
Pf growth 48h: 54%; Pf growth 96h: 42%; Shiga toxin inh: 89*; SARS PLP yeast: -12%; Cycloheximide cs: 24*

What do the screens show for `CC1=C/C(=N\OS(=O)(=O)c2ccccc2)C(C(C)C)=CC1=O`?
Pf growth 48h: inconclusive; Pf growth 96h: 11%; Shiga toxin inh: 37; SARS PLP yeast: -92%; NS1 function inh: -61%; Cycloheximide cs: 21*

How did CCc1nonc1NC(=O)c1oc2cc(C)c(C)cc2c1C do in these assays?
Pf growth 48h: 75%; Pf growth 96h: 9%; Shiga toxin inh: 37; SARS PLP yeast: inconclusive; NS1 function inh: 4%; Cycloheximide cs: 25*

Results for CCc1ccc(NC(=O)COC(=O)c2nc3nc(C)cc(C)n3n2)cc1 ?
Pf growth 48h: 2%; Pf growth 96h: -4%; SARS PLP yeast: 2%

Results for N#C/C(=C(/O)CN1CCCCC1)c1nc(-c2ccc(Cl)cc2)cs1 ?
Pf growth 48h: 105%; Pf growth 96h: 47%; Shiga toxin inh: 50*; SARS PLP yeast: 6%; NS1 function inh: 17%; Cycloheximide cs: 18*

Results for c1ccc(N2CCOCCOCCOCCOCCOCC2)cc1 ?
Pf growth 48h: -1%; Pf growth 96h: 6%; Shiga toxin inh: -16; SARS PLP yeast: 1%; NS1 function inh: -3%; Cycloheximide cs: -3

What do the screens show for `CC(=O)c1cccc(N(C(=O)c2ccco2)C(C(=O)NC2CCCC2)c2ccc(N3CCOCC3)cc2)c1` (stereo not drawn)?
Pf growth 48h: inconclusive; Pf growth 96h: 17%; Shiga toxin inh: 1; SARS PLP yeast: 0%; NS1 function inh: -4%; Cycloheximide cs: -1

Screens as filed in PubChem BioAssay.
